For 5 compounds, outcome and AC50 results are on record in PubChem BioAssay (EPA / NIEHS).

Values joined by “and” are separate entries in the source; they are usually repeats but may differ in a detail not shown here. Equal entries are not always repeated. Records with an inconclusive call do not appear. A structure can be active in one record and inactive in another. Active and inactive are the calls of the source. How the source made its calls, unless noted: active means hit-call score of the fitted dose curve at least 0.9, where 1 is the maximum; inactive means score below 0.9.

Assay [1] can be described thus: ATG_GAL4_TRANS: Attagene TRANS-FACTORIAL HepG2 Assay for GAL4 (Internal Marker) (AID 2282976; active means hit-call score of the fitted dose curve at least 0.9, where 1 is the maximum). The note with it: HepG2 Attagene TRANS GAL4 internal marker reporter. Put shortly: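 RT-PCR/capillary electrophoresis readout of reporter mRNA. HepG2, transient MRTU transfection (GAL4-UAS reporters), 24 h compound exposure. Background-control endpoint, positive direction vs DMSO baseline.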

Assay [2] concerns the target Oxysterols receptor LXR-alpha (Homo sapiens) (UniProt Q13133). The assay is described as follows: ATG_LXRa_TRANS: Attagene TRANS-FACTORIAL HepG2 Assay for human Liver X Receptor alpha (LXRa) (AID 2282980; active means hit-call score of the fitted dose curve at least 0.9, where 1 is the maximum). As to conditions: HepG2 Attagene TRANS reporter, LXRa transactivation. In short, it runs like this: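 Read-out: reporter transcript levels by RT-PCR plus capillary electrophoresis, fluorescence intensity. Transiently transfected HepG2, exogenous NR-GAL4 chimera, GAL4-UAS reporters; 24 h compound exposure. Activity = increase over DMSO negative control.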

Assay [3] deals with Oxysterols receptor LXR-beta (Homo sapiens) (UniProt P55055). The experiment in a line: ATG_LXRb_TRANS: Attagene TRANS-FACTORIAL HepG2 Assay for human Liver X Receptor beta (LXRb) (AID 2282981; active means hit-call score of the fitted dose curve at least 0.9, where 1 is the maximum). As to conditions: HepG2 Attagene TRANS GAL4-LXRb reporter, mRNA. In short, it runs like this: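 Measures induction of a Gal4-driven reporter transcript in HepG2 cells expressing an exogenous LXRb-Gal4 fusion. Cells are exposed to compound for 24 h before RNA isolation and RT-PCR with capillary electrophoresis detection.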

Assay [4] can be described thus: ATG_M_06_TRANS: Attagene TRANS-FACTORIAL HepG2 Assay for M06 Transcription Factor (Internal Marker) (AID 2282983; active means hit-call score of the fitted dose curve at least 0.9, where 1 is the maximum). The note with it: HepG2 Attagene TRANS M06 internal marker reporter. In short, it runs like this:
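Read-out: fluorescent reporter cDNA fragments resolved by capillary electrophoresis after RT-PCR and HpaI cut. Source cells were HepG2 carrying transfected multi-reporter GAL4 constructs, dosed 24 h. Increase over DMSO control analysed.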

Assay [5] in a line: ATG_M_32_TRANS: Attagene TRANS-FACTORIAL HepG2 Assay for M32 Transcription Factor (Internal Marker) (AID 2282984; active means hit-call score of the fitted dose curve at least 0.9, where 1 is the maximum;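 further: transcript level of a background control reporter unit measured by RT-PCR and capillary electrophoresis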). As to conditions: HepG2 Attagene TRANS M32 internal marker reporter. In short, it runs like this: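 After 24 h dosing of transfected HepG2 cells, total RNA was reverse-transcribed, reporter sequences PCR-amplified, 6-FAM labelled by primer extension and HpaI-digested before capillary electrophoresis. Signal increase over DMSO was fitted.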

Assay [6] addresses Nuclear receptor subfamily 4 group A member 2 (Homo sapiens) (UniProt P43354). The experiment in a line: ATG_NURR1_TRANS: Attagene TRANS-FACTORIAL HepG2 Assay for human Nuclear Receptor Related Protein 1 (NURR1) (AID 2282985; active means hit-call score of the fitted dose curve at least 0.9, where 1 is the maximum). As to conditions: HepG2 Attagene TRANS reporter, mRNA readout. Put shortly: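 Chimeric NR-Gal4 fusion activity measured in HepG2 after 24 h treatment. Reporter transcripts detected by RT-PCR and capillary electrophoresis fluorescence; positive-direction curve fitting against DMSO.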

In assay [7] the target is Transcriptional activator Myb (Homo sapiens) (UniProt P10242). The assay is described as follows: ATG_Myb_CIS: Attagene CIS-FACTORIAL HepG2 Assay for human Myeloblastosis (Myb) Proto-Oncogene Transcription Factor (AID 2282986). As to conditions: HepG2 Attagene CIS-FACTORIAL Myb reporter transcription; actives raise or lower the signal. In short, it runs like this:
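Transiently transfected HepG2 cells, treated 24 h. Reporter mRNA quantified by RT-PCR/capillary electrophoresis; bidirectional fit relative to DMSO.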

Assay [8] is described as follows: ATG_NFI_CIS: Attagene CIS-FACTORIAL HepG2 Assay for human Nuclear Factor I (NFI) (AID 2282989). The note with it: HepG2 cis-regulatory reporter, NFI response element transcription; actives raise or lower the signal. Put shortly: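 After transient transfection of HepG2 with cis-promoter reporter constructs and 24 h dosing, RNA is reverse-transcribed, amplified, 6-FAM end-labelled and HpaI-digested before capillary analysis. Bidirectional curve fitting against DMSO.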

Assay [9] addresses Myc proto-oncogene protein (Homo sapiens) (UniProt P01106). The experiment in a line: ATG_Myc_CIS: Attagene CIS-FACTORIAL HepG2 Assay for human Myelocytomatosis (Myc) Proto-Oncogene Transcription Factor (AID 2282990). As to conditions: HepG2, Attagene cis-reporter transcription factor activity; actives raise or lower the signal. Put shortly: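 DMSO-normalised, bidirectionally fitted reporter mRNA signal. HepG2 cells transfected with cis reporter constructs, treated 24 h; transcripts detected by RT-PCR, 6-FAM primer extension and CE.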

Assay [10] can be described thus: ATG_NRF2_ARE_CIS: Attagene CIS-FACTORIAL HepG2 Assay for human Nuclear Factor Erythroid 2 Related Factor 2 (NFR2) response to Antioxidant Response Elements (ARE) (AID 2282992). The note with it: HepG2 Attagene ARE/NRF2 reporter, transcription factor activity; actives raise or lower the signal. In short, it runs like this: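 Fluorescence intensity of reporter-specific cDNA fragments, separated by capillary electrophoresis, reflects mRNA induction in transfected HepG2 cells at 24 h. Activity is fitted bidirectionally, DMSO serving as baseline.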

Assay [11] is described as follows: ATG_Oct_MLP_CIS: Attagene CIS-FACTORIAL HepG2 Assay for human Octamer-Binding Transcription Factor (Oct) (AID 2282993). As to conditions: HepG2 Attagene cis-factorial Oct reporter, mRNA; actives raise or lower the signal. Put shortly:
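Cells of the HepG2 line express promoter-controlled reporter sequences whose mRNA levels, after 24 h treatment, are measured by RT-PCR and capillary electrophoresis. Increases and decreases are scored relative to DMSO.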

Assay [12] has as its target Cellular tumor antigen p53 (Homo sapiens) (UniProt P04637). The assay is described as follows: ATG_p53_CIS: Attagene CIS-FACTORIAL HepG2 Assay for human p53 Transcription Factor (AID 2282994). The note with it: HepG2 p53 cis-element reporter, Attagene mRNA; actives raise or lower the signal. In short, it runs like this: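 Transiently transfected HepG2 (multiple cis reporter transcription units); exposure 24 h; reporter RNA via RT-PCR, 6-FAM extension, 2 h HpaI digest at 37 C, CE detection; DMSO baseline.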

The nature of assay [13]: BSK_3C_uPAR: BioMAP Diversity Plus: 3C Assay for Urokinase-type plasminogen activator receptor (uPAR) Biomarker Activity (AID 2282998). The note with it: BioMAP 3C HUVEC, uPAR biomarker ELISA; actives raise or lower the signal. Put shortly: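 Endothelial primary cells of human umbilical vein origin received test chemical; 24 h later uPAR was assayed by ELISA. Fitting was bidirectional, DMSO as negative control.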

Assay [14] is described as follows: BSK_3C_VCAM1: BioMAP Diversity Plus: 3C Assay for Vascular cell adhesion molecule 1 (VCAM1) Biomarker Activity (AID 2282999). As to conditions: BioMAP 3C HUVEC, VCAM1 ELISA, cytokine-stimulated; actives raise or lower the signal. Put shortly: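 Vascular primary endothelium (human umbilical vein) was exposed to chemicals and assayed 24 h later. VCAM-1 levels came from ELISA, with DMSO serving as baseline for bidirectional fitting.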
For orientation: ELISA stands for enzyme-linked immunosorbent assay.

In assay [15] the target is Glucocorticoid receptor (Homo sapiens) (UniProt P04150). The experiment in a line: ATG_GR_TRANS: Attagene TRANS-FACTORIAL HepG2 Assay for human Glucocorticoid Receptor (GR) (AID 2282978; active means hit-call score of the fitted dose curve at least 0.9, where 1 is the maximum;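 further: activators score as hits since higher reporter transcript over DMSO is fitted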). The note with it: HepG2 Attagene TRANS GR reporter, mRNA transcription. In short, it runs like this:
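Reporter transcript levels, detected by fluorescence after RT-PCR and capillary electrophoresis, served as the endpoint. HepG2 cells bearing transfected GAL4-UAS reporters responsive to NR-GAL4 chimeras were incubated with compound 24 h; DMSO defined baseline.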

Assay [16] addresses Nuclear respiratory factor 1 (Homo sapiens) (UniProt Q16656). The experiment in a line: ATG_NRF1_CIS: Attagene CIS-FACTORIAL HepG2 Assay for human Nuclear Respiratory Factor 1 (NRF1) Orphan Gene (AID 2282987). As to conditions: HepG2 NRF1 cis-element reporter, Attagene multiplex; actives raise or lower the signal. In short, it runs like this:
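Cells (HepG2, transient MRTU transfection) are exposed to compound for 24 h, then RNA isolated and reporter mRNA amplified and fluorescently labelled. Fragments are separated by capillary electrophoresis; signal change is fitted bidirectionally relative to DMSO.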

Assay [17] in a line: ATG_NF_kB_CIS: Attagene CIS-FACTORIAL HepG2 Assay for human Nuclear Factor Kappa B (NF-kB) (AID 2282991). As to conditions: HepG2 Attagene cis-factorial NF-kB reporter mRNA; actives raise or lower the signal. Put shortly:
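Measures mRNA induction of an NF-kB-responsive cis-element reporter in HepG2 cells transfected with multiple reporter units, sampled 24 h post-dosing; quantified by fluorescence after RT-PCR and capillary electrophoresis, fitted for activation or inhibition against DMSO.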

Assay [18] addresses Estrogen-related receptor gamma (Homo sapiens) (UniProt P62508). The experiment in a line: ATG_ERRg_TRANS: Attagene TRANS-FACTORIAL HepG2 Assay for human Estrogen-Related Receptor gamma (ERRg) (AID 2282977; active means hit-call score of the fitted dose curve at least 0.9, where 1 is the maximum;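 further: hits increase reporter signal over DMSO so potencies reflect activators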). The note with it: HepG2 Attagene TRANS reporter, ERRg transactivation. In short, it runs like this:
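Induction of reporter transcripts through a chimeric NR-Gal4 protein is quantified in transfected human HepG2 liver cells after 24 h chemical exposure, using RT-PCR with capillary electrophoresis detection and DMSO as baseline.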

For assay [19], the target named is Bile acid receptor (Homo sapiens) (UniProt Q96RI1). The experiment in a line: ATG_FXR_TRANS: Attagene TRANS-FACTORIAL HepG2 Assay for Farnesoid X Receptor (FXR) (AID 2282979; active means hit-call score of the fitted dose curve at least 0.9, where 1 is the maximum;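 further: hits raise reporter mRNA above DMSO so AC50 marks FXR activation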). The note with it: HepG2 Attagene TRANS FXR-GAL4 reporter transcription. In short, it runs like this:
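Read-out: fluorescent reporter transcripts quantified by capillary electrophoresis after RT-PCR of total RNA. Source cells were HepG2 transiently carrying chimeric NR-GAL4 plus GAL4-UAS reporter units, dosed 24 h. Activity fitted upward relative to DMSO baseline.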

A short description of assay [20]: BSK_3C_TissueFactor: BioMAP Diversity Plus: 3C Assay for Tissue Factor Biomarker Activity (AID 2282997). As to conditions: BioMAP 3C HUVEC, tissue factor biomarker readout; actives raise or lower the signal. In short, it runs like this: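 HUVEC, 3C system, 24 h post-dose; Tissue Factor by ELISA; bidirectional fit vs DMSO baseline.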

Sequence of Cellular tumor antigen p53 (Homo sapiens) (P04637 whole entry, looked up): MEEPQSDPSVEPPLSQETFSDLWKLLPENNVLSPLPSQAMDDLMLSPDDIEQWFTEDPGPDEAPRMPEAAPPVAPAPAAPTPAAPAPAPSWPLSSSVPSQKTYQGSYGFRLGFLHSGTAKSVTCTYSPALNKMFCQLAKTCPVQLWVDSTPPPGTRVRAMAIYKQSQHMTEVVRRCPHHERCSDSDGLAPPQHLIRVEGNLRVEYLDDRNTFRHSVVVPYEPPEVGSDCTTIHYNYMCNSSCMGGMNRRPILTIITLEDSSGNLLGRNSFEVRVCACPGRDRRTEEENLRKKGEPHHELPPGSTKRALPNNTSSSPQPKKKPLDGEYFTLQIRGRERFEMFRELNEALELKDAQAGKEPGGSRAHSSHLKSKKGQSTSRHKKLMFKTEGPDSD
Sequence of Oxysterols receptor LXR-beta (Homo sapiens) (P55055 whole entry, looked up, the tested form may be a part): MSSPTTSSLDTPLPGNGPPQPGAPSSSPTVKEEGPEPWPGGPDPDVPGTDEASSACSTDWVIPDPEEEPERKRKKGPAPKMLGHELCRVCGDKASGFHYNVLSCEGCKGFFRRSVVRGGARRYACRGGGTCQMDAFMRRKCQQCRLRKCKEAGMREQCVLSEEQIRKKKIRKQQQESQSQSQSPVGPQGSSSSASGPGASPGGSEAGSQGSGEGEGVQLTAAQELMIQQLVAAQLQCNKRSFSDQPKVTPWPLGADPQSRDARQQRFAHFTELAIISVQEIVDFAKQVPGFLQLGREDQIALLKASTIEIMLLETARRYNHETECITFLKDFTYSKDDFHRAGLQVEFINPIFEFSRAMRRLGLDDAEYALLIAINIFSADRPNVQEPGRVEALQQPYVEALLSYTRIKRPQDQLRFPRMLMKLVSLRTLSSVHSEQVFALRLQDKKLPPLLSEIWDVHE
Sequence of Nuclear receptor subfamily 4 group A member 2 (Homo sapiens) (P43354 whole entry, looked up, the tested form may be a part): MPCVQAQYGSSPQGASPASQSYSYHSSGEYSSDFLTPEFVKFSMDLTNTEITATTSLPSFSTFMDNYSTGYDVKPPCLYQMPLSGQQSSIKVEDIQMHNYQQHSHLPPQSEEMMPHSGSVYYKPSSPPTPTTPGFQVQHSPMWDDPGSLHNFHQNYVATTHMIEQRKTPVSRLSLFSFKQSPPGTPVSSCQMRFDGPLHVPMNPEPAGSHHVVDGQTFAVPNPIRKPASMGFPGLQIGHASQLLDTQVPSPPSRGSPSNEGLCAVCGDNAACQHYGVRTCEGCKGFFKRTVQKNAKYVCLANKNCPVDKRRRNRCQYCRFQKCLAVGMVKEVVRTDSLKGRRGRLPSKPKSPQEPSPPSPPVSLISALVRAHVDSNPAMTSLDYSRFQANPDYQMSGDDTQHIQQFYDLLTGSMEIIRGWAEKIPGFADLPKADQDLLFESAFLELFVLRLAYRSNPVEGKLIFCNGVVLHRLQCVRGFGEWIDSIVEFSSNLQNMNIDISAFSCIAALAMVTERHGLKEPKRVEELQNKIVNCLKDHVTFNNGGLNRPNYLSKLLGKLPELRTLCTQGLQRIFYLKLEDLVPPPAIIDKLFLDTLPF
Sequence of Bile acid receptor (Homo sapiens) (Q96RI1 whole entry, looked up, the tested form may be a part): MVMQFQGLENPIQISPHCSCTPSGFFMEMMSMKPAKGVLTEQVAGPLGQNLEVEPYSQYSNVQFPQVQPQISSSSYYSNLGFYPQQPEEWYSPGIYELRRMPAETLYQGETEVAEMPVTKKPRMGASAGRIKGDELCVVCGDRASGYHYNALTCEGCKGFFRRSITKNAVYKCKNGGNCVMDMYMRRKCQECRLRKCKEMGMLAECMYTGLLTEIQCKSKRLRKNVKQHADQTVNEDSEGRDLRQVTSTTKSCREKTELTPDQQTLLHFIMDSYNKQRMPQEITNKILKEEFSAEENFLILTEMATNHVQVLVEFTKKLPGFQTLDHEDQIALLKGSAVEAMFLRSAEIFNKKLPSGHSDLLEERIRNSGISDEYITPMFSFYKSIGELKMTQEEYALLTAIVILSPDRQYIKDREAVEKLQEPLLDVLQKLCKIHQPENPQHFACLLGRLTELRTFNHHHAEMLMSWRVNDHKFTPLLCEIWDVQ
Sequence of Transcriptional activator Myb (Homo sapiens) (P10242 whole entry, looked up): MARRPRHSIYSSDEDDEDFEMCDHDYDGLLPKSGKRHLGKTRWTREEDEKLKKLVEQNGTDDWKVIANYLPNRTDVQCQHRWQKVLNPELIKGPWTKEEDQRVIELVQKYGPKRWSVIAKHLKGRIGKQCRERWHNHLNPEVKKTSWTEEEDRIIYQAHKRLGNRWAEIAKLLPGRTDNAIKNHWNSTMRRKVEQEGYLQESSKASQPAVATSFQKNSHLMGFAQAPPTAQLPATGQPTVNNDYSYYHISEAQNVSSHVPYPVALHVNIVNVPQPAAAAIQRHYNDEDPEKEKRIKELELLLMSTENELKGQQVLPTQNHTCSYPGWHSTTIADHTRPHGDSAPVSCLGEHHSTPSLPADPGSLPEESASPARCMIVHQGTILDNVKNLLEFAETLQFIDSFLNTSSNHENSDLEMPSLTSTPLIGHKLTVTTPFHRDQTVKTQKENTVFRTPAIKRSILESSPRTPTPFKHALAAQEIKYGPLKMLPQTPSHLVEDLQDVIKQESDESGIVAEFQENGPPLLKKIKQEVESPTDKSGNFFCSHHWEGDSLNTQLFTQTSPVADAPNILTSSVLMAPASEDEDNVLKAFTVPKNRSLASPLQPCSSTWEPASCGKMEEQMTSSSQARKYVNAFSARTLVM
Sequence of Glucocorticoid receptor (Homo sapiens) (P04150 whole entry, looked up, the tested form may be a part): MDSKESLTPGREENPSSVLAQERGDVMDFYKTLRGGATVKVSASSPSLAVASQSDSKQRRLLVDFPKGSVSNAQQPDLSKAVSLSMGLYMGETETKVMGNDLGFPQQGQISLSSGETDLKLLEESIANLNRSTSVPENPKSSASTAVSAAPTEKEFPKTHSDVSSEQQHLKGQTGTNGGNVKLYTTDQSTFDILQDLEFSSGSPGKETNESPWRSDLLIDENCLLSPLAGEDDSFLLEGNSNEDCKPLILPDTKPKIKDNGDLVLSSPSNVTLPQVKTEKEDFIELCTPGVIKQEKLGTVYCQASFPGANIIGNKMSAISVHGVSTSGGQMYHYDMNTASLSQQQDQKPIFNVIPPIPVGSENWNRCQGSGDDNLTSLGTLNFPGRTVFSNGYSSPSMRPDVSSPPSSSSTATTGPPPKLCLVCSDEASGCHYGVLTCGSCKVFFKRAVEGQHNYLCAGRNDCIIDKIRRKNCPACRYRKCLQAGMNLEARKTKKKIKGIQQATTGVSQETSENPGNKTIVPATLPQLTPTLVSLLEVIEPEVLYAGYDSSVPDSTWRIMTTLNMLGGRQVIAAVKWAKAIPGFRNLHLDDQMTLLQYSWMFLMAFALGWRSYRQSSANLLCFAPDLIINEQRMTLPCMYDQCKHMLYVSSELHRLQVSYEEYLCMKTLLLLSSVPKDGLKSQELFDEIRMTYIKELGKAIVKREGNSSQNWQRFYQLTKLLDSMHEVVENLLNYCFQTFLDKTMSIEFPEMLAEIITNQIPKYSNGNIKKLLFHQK
Sequence of Myc proto-oncogene protein (Homo sapiens) (P01106 whole entry, looked up): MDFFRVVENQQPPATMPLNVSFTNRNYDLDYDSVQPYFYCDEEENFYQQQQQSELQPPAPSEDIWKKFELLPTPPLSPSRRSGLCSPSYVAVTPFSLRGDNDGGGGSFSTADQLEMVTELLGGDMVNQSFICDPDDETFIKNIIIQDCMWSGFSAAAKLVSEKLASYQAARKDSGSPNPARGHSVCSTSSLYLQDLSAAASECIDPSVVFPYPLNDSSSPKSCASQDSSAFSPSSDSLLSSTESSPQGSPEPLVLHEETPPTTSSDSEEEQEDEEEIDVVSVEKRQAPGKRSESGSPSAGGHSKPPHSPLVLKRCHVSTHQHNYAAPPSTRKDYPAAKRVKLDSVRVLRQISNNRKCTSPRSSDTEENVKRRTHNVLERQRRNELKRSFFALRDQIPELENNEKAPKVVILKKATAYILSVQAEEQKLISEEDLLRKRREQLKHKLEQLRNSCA
Sequence of Oxysterols receptor LXR-alpha (Homo sapiens) (Q13133 whole entry, looked up, the tested form may be a part): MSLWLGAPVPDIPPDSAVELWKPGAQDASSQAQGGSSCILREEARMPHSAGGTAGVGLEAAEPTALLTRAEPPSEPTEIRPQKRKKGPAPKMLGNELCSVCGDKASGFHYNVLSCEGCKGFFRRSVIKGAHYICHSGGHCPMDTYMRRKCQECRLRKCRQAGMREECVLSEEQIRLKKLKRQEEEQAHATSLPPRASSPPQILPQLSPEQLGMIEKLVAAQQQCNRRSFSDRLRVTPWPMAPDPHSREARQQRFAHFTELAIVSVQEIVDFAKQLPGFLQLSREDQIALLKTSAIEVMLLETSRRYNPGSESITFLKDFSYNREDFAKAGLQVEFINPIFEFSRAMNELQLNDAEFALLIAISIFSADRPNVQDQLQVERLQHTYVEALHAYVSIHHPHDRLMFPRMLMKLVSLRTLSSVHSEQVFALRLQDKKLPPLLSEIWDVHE
Sequence of Nuclear respiratory factor 1 (Homo sapiens) (Q16656 whole entry, looked up, the tested form may be a part): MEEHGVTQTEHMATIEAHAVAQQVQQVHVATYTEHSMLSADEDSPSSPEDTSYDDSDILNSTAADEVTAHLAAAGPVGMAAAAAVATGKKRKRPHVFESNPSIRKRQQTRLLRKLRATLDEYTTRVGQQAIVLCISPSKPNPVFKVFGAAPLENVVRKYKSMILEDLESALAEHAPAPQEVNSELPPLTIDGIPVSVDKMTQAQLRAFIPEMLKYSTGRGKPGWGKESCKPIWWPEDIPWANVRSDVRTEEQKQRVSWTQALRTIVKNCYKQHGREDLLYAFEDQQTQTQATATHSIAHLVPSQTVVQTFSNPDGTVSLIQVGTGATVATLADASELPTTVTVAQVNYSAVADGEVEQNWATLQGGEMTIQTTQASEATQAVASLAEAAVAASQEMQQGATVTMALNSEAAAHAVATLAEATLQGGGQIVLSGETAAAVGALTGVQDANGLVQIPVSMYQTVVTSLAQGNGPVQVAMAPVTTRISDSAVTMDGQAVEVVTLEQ

Consider `COC(=O)c1ccccc1S(=O)(=O)NC(=O)Nc1nc(C)nc(OC)n1`, for which the compound was called inactive in [1], in assay [2], in assay [3], in assay [4], in assay [5] and in assay [6]. For the same compound, the compound was called inactive in [7], in [8], in assay [9], in assay [10], in [11] and in assay [12]. The result in assay [13] and in assay [14] was inactive. Also, the AC50 (as a rule, the concentration at which the activity in the assay is half-maximal) in assay [10] was 31.3 µM (active); in assay [11], 36 µM (active).
For the compound `COP(=S)(OC)Oc1ccc(SC)c(C)c1`, the compound was classed as inactive in assay [1], in assay [15], in [4], in [5], in assay [6] and in [7]. For the same compound, the compound was classed as inactive in assay [16], in [8], in assay [9], in [17], in assay [11] and in assay [12]. Further, the outcome in [13] and in assay [14] was inactive. Also, the concentration at half-maximal activity (AC50) is 24.9 µM (active) in [2], 39.3 µM (active) in [3] and 15.5 µM (active) in assay [10].
`COC(=O)c1ccccc1CS(=O)(=O)NC(=O)Nc1nc(OC)cc(OC)n1`: the call in assay [1], in [18], in assay [15], in assay [19], in assay [2] and in assay [3] was inactive. The call in assay [4], in assay [5], in assay [6], in [7], in [8] and in [9] was inactive. The call in assay [17], in [10], in assay [11], in [12], in assay [13] and in assay [14] was inactive. Also, the AC50 in assay [10] was 24.2 µM (active).
In the case of `CCOc1nc(NC)nc(NC(=O)NS(=O)(=O)c2ccccc2C(=O)OC)n1`, the result in [18], in assay [15], in assay [19], in assay [3], in assay [7] and in [16] was inactive. Moreover, the call in assay [8], in assay [9], in [17], in assay [10], in assay [11] and in assay [12] was inactive. The result in [20], in [13] and in [14] was inactive.
With `Oc1ccc(Cl)cc1Cc1ccccc1`, the compound was called inactive in [1], in assay [15], in [2], in assay [3], in assay [4] and in assay [5]. For the same compound, the outcome in [6], in assay [7], in [8], in assay [9], in assay [17] and in [10] was inactive. The compound was called inactive in assay [11] and in [12]. The AC50 in [15] is 33.6 µM (active); in assay [6], 14.7 µM (active); in [7] it was 15.2 µM (active); in [8], 13.1 µM (active); in assay [9], 6.37 µM (active); in [17] it was 16.7 µM (active). In addition, the AC50 in assay [10] is 8.4 µM (active) [middle of 9 runs]; in [11], 6.94 µM (active) and 8.1 µM (active) and 14.8 µM (active); in assay [13] it was 29.2 µM (active) [middle of 7 runs]; in assay [14], 34.9 µM (active) [middle of 7 runs].
